Data as given in PubChem BioAssay (NCI).
About 83,000 compounds went through this panel and 20% of them were active in at least one assay; those are over-represented in the sample as a whole.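 Compound tested at a single concentration for 48 hours in 96-well plates; a percent growth value below 10 was scored as active.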 A number with no mark means an inactive call. Active and inactive are the calls of the source.

Experiments:
Experiment in all cases: NCI-60 one-dose screen, 48 h (100 = growth as untreated, 0 = no growth, -100 = all killed)
Conditions in all cases: 10 µM unless noted
[1] = test system: NCI-H23 lung
[2] = test system: NCI-H226 lung
[3] = test system: NCI-H322M lung
[4] = test system: HOP-62 NSCLC
[5] = test system: NCI-H460 lung
[6] = test system: HOP-92 NSCLC
[7] = test system: NCI-H522 lung
[8] = test system: A549/ATCC NSCLC
[9] = test system: 786-0 renal
[10] = test system: COLO 205 colon

Structure (SMILES)	growth [1]	growth [2]	growth [3]	growth [4]	growth [5]	growth [6]	growth [7]	growth [8]	growth [9]	growth [10]
CCCCCC(=O)OCc1ccc(Cl)c(Cl)c1	96.2%	100%	96.3%	101%	107%	109%	97.5%	103%	104%	106%
CCNC(=O)Nc1nc2ccc(Oc3ccnc(C(=O)NC)c3)cc2s1	90.1%	84.5%	102%	76.1%	73.4%	70.6%	56.6%	62.4%	88.3%	56.1%
O=C(c1ccc(/C=C/c2n[nH]c3ccccc23)cc1)N1CCNCC1	24.8%	3.94% (active)	33.5%	16.5%	10.7%	-3.02% (active)	36.2%	22.4%	37.7%	-42% (active)
COc1cc2c(cc1OCCCCCCN1CCN(c3ncnc4ccccc34)CC1)N=CC1CCCN1C2=O (stereo not given)	-26.1% (active)	-54.9% (active)	-2.96% (active)	-25.9% (active)	3.48% (active)	-21.7% (active)	-55.2% (active)	1.08% (active)	-10.3% (active)	-57.1% (active)
COc1cc(N2CCC(N(C)C)CC2)ccc1Nc1ncc(Cl)c(Nc2ccccc2P(C)(C)=O)n1	5.53% (active)	-44.3% (active)	-9.57% (active)	-4.93% (active)	7% (active)	-60.2% (active)	-39.4% (active)	-35.8% (active)	-20.6% (active)	-62.7% (active)
Cc1cc(O)c2c(c1)C1OC(=O)CCCCCN1C1=C2C(=O)c2cccc(OC3CC(O)C(O)C(C)O3)c2C1=O (stereo not given)	79.8%	118%	94.7%	123%	65.3%	134%	34.1%	59.9%	101%	53.3%
Cc1cc2c(-c3nc4ccccn4c3N)c(O)c(O)cc2c(O)c1-c1c(C)cc2c(-c3nc4ccccn4c3N)c(O)c(O)cc2c1O	9.67% (active)	26%	29.3%	11.3%	7% (active)	-8.82% (active)	-3.16% (active)	16.4%	32.4%	-48.5% (active)
NC1=Nc2ccccc2N(O)N1	102%	98.2%	96.8%	80.9%	110%	107%	71.7%	74.3%	101%	105%
CC(C)c1ccc(/C=N/Nc2nc3ccccc3s2)cc1	80.4%	81.7%	96%	87.8%	95.2%	82.5%	85%	85.8%	108%	88.5%
CC1(O)CCC2CC3OC3(C)CCC3OC3(C)C(O)CC1C2(C)C (stereo not given)	96%	115%	115%	116%	120%	-15.9% (active)	97.6%	92.8%	104%	109%
Cc1cc2c(-c3nc4ccccn4c3NC3CCCCC3)c(O)c(O)cc2c(O)c1-c1c(C)cc2c(-c3nc4ccccn4c3NC3CCCCC3)c(O)c(O)cc2c1O	30.7%	53.6%	54.9%	26%	19.2%	-3.03% (active)	15.1%	22.8%	72.4%	14.8%
COC(=O)[C@]12CC[C@@H](C)[C@H](C)[C@@H]1C1=CC[C@@H]3[C@@]4(C)C(C=O)=C[C@@](C)(COS(C)(=O)=O)C4=CC[C@@]3(C)[C@]1(C)CC2	-45.8% (active)	-57% (active)	12.2%	-14.5% (active)	-73.6% (active)	-87.7% (active)	-75.2% (active)	-14.6% (active)	-66% (active)	-39.9% (active)
Cc1nc(Nc2n[nH]c3c2CN(C(=O)N[C@H](CN(C)C)c2ccccc2)C3(C)C)c2sccc2n1	-22.8% (active)	-25.2% (active)	-19.1% (active)	-46.5% (active)	-42.8% (active)	-62.4% (active)	-45% (active)	0.0643% (active)	-15% (active)	-88.6% (active)
COc1cc(F)c(F)c(Nc2ccc(I)cc2F)c1NS(=O)(=O)C1(C[C@H](O)CO)CC1	13%	41.3%	14.2%	25.1%	27.8%	-19.1% (active)	31.4%	26.3%	54.5%	-0.628% (active)
Oc1ccc(C(c2ccc(O)cc2)C(Cl)(Cl)Cl)cc1	99.8%	104%	98.2%	107%	98.2%	56.1%	83.2%	89.2%	102%	104%
CNC(=O)c1c(C)oc2cc(Oc3ncnc4cc(OC)c(OC)cc34)ccc12	93.8%	59.4%	93.9%	82.9%	106%	81.1%	89.5%	81.1%	102%	108%
CCc1nc2cc(/C=C/C(=O)NO)c(F)cc2c(=O)n1CCc1ccccc1	-5.22% (active)	3.63% (active)	20.5%	-4.23% (active)	3.81% (active)	7.39% (active)	10.6%	-2.46% (active)	0.452% (active)	-33.1% (active)
O=C(Cn1c(=O)ccn(CCCCCCCCOc2ccc(Br)cc2)c1=O)Nc1ccc(Oc2ccc(Cl)cc2)cc1	47.8%	56.6%	102%	67.1%	56.8%	22.4%	44.6%	54.4%	65.7%	76.7%
COc1cc(Nc2ncc(F)c(Nc3ccc4c(n3)NC(=O)C(C)(C)O4)n2)cc(OC)c1OC	52.1%	12.2%	41.8%	27.3%	65%	2.19% (active)	6.57% (active)	26.8%	29%	18.9%
COc1cc(Nc2ncc3c(n2)-c2ccc(Cl)cc2C(c2c(F)cccc2OC)=NC3)ccc1C(=O)O	77.6%	63.2%	90.4%	50.2%	30.7%	115%	53.5%	54.2%	89.1%	8.87% (active)
Clc1nc(Cl)c2ncn(CC#CCn3cnc4c(Cl)nc(Cl)nc43)c2n1	38.6%	5.54% (active)	46.6%	62%	12.5%	-87.6% (active)	-71.2% (active)	8.8% (active)	7.75% (active)	-26.9% (active)
O=C(NOC[C@H](O)CO)c1ccc(F)c(F)c1Nc1ccc(I)cc1F	19.6%	49.5%	12.3%	27.7%	54%	-28% (active)	44.8%	21.4%	71.2%	0.302% (active)
C=C1CC[C@@H]2[C@](C)(COC(C)=O)[C@H](OC(C)=O)CC[C@@]2(C)[C@@H]1C/C=C1/C(=O)OC[C@H]1OC(C)=O	80.9%	23.6%	101%	75.7%	98%	71.9%	-41.6% (active)	85.8%	-10.9% (active)	22%
COc1cccc(NC(=O)Nc2ccc(Nc3ncnc4sc5c(c34)CCN(C(=O)CCl)C5)cc2)c1	96.7%	88.9%	96.8%	88.7%	98.1%	97.1%	71.6%	91%	103%	104%
COc1c(OCCCN2CCOCC2)ccc2c3n(c(=NC(=O)c4cnc(N)nc4)nc12)CCN3	20.6%	23.7%	-12.6% (active)	12.4%	9.88% (active)	-14.6% (active)	9.59% (active)	-5.58% (active)	-4.92% (active)	-18.6% (active)
Nc1c(C(=O)c2ccccc2)sc2nc(-c3cccs3)cc(-c3cccs3)c12	67%	80.6%	80.8%	59.6%	14.2%	69.2%	-20.7% (active)	36.2%	47.6%	35.9%
CCCCCCCC(=O)SCC/C=C/[C@@H]1CC(=O)NCc2cc(ccn2)C2=N[C@@](C)(CS2)C(=O)N[C@@H](C(C)C)C(=O)O1	2.97% (active)	-8.32% (active)	-16.8% (active)	-19% (active)	5.33% (active)	-6.63% (active)	-13% (active)	-6.82% (active)	12%	-56% (active)
